PubChem BioAssay (EPA / NIEHS)
Results filed as inconclusive are left out. Active and inactive are the calls of the source. The calls were made as follows, unless noted: active = hit-call score of the fitted dose curve at least 0.9, where 1 is the maximum; inactive = score below 0.9.

Legend:
[1] = molecular target: Glucocorticoid receptor (Homo sapiens) (UniProt P04150); experiment: ATG_GR_TRANS: Attagene TRANS-FACTORIAL HepG2 Assay for human Glucocorticoid Receptor (GR) (AID 2282978; active = hit-call score of the fitted dose curve at least 0.9, where 1 is the maximum;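 also: activators score as hits since higher reporter transcript over DMSO is fitted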); conditions: HepG2 Attagene TRANS GR reporter, mRNA transcription
Glucocorticoid receptor (Homo sapiens), sequence (P04150 whole entry, looked up, the tested form may be a part): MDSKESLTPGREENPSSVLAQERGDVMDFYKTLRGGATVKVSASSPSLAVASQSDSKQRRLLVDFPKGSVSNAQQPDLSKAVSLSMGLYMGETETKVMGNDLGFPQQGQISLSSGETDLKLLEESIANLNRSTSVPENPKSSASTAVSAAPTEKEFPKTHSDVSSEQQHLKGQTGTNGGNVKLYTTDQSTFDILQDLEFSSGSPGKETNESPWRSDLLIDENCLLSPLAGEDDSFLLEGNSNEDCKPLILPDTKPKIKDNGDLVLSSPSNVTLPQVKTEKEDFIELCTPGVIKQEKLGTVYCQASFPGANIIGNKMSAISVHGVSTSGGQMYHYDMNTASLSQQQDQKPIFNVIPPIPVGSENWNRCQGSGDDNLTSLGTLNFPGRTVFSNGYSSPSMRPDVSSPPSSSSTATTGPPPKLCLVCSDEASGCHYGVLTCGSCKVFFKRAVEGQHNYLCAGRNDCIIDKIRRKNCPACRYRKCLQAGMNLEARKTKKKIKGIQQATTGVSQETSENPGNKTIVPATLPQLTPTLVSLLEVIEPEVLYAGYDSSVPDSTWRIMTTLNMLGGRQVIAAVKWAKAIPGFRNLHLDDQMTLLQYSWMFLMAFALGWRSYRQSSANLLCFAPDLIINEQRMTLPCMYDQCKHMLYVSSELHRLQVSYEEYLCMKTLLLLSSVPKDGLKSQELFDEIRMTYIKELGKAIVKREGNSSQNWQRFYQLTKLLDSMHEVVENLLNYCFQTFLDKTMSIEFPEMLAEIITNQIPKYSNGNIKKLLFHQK
In short: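 In this trans-factorial format, exogenous NR-GAL4 chimeric proteins in transfected HepG2 cells regulate GAL4-UAS reporter transcription. After 24 h treatment, reporter mRNA induction relative to DMSO is read by RT-PCR and capillary electrophoresis.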

[2] = molecular target: Oxysterols receptor LXR-alpha (Homo sapiens) (UniProt Q13133); experiment: ATG_LXRa_TRANS: Attagene TRANS-FACTORIAL HepG2 Assay for human Liver X Receptor alpha (LXRa) (AID 2282980; active = hit-call score of the fitted dose curve at least 0.9, where 1 is the maximum); conditions: HepG2 Attagene TRANS reporter, LXRa transactivation
Oxysterols receptor LXR-alpha (Homo sapiens), sequence (Q13133 whole entry, looked up, the tested form may be a part): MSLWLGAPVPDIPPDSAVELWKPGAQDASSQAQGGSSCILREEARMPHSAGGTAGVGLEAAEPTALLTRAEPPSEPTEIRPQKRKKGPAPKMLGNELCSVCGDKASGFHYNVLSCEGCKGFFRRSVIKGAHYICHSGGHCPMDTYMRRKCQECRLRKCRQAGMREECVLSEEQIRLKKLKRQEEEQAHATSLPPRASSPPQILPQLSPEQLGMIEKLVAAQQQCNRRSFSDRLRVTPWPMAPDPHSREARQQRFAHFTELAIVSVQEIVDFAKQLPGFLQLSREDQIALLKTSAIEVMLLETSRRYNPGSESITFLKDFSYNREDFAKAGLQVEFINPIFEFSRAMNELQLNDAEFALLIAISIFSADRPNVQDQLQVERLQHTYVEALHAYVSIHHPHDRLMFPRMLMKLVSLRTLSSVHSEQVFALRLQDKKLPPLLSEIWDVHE
In short: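 HepG2 cells were transiently transfected with multiplexed reporter units driven by chimeric LXRa–GAL4 fusion proteins, then dosed for 24 h. Reporter mRNA was quantified by RT-PCR, fluorescent labelling and capillary electrophoresis; gain of signal fitted against DMSO baseline.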

[3] = molecular target: Hepatocyte nuclear factor 4-alpha (Homo sapiens) (UniProt P41235); experiment: ATG_HNF4a_TRANS: Attagene TRANS-FACTORIAL HepG2 Assay for human Hepatocyte Nuclear Factor 4 alpha (HNF4a) (AID 2282982; active = hit-call score of the fitted dose curve at least 0.9, where 1 is the maximum); conditions: HepG2 HNF4a transactivation reporter, mRNA readout
Hepatocyte nuclear factor 4-alpha (Homo sapiens), sequence (P41235 whole entry, looked up): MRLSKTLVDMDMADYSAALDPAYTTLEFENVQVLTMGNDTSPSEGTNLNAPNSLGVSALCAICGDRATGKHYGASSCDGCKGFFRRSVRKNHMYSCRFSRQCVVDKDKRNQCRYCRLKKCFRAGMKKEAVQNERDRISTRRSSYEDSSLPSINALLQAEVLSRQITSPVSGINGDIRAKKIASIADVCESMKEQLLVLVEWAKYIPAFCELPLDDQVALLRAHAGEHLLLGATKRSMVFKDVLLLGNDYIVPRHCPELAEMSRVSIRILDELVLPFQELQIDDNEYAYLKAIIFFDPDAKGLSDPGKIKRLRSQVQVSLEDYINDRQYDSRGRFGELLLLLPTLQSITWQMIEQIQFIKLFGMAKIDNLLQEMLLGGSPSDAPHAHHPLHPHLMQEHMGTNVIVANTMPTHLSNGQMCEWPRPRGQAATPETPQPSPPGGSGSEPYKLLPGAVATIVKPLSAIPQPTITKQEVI
In short: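 Multiplexed reporter assay: transfected HepG2, 24 h exposure, total RNA → oligo(dT) RT → PCR → 6-FAM extension → HpaI digest → CE fluorescence. DMSO = negative control.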

[4] = ATG_M_32_TRANS: Attagene TRANS-FACTORIAL HepG2 Assay for M32 Transcription Factor (Internal Marker) (AID 2282984; active = hit-call score of the fitted dose curve at least 0.9, where 1 is the maximum;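 also: transcript level of a background control reporter unit measured by RT-PCR and capillary electrophoresis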); conditions: HepG2 Attagene TRANS M32 internal marker reporter
In short: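 Cell-based TRANS-format assay in HepG2: exogenous chimeric GAL4 reporter units transiently expressed, compounds applied 24 h. Reporter mRNA detected by RT-PCR plus capillary electrophoresis; this readout is an internal background marker.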

[5] = molecular target: Transcriptional activator Myb (Homo sapiens) (UniProt P10242); experiment: ATG_Myb_CIS: Attagene CIS-FACTORIAL HepG2 Assay for human Myeloblastosis (Myb) Proto-Oncogene Transcription Factor (AID 2282986); conditions: HepG2 Attagene CIS-FACTORIAL Myb reporter transcription; actives raise or lower the signal
Transcriptional activator Myb (Homo sapiens), sequence (P10242 whole entry, looked up): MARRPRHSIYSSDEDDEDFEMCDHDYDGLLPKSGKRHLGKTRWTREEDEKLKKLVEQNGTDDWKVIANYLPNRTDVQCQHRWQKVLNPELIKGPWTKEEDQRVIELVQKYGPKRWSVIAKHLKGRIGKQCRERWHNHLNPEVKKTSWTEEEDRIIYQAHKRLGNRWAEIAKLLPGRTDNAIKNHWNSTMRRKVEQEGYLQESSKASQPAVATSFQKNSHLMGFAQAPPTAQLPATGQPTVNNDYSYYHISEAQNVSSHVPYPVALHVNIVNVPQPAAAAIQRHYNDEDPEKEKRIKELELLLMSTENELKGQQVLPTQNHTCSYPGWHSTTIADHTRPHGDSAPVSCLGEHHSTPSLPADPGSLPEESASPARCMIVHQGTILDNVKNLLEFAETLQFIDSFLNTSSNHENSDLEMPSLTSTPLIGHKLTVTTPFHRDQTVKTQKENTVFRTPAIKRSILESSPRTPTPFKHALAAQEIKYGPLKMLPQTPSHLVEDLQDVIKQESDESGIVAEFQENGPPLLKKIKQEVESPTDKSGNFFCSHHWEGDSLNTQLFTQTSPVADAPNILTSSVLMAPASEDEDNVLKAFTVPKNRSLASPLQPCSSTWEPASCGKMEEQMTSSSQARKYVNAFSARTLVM
In short: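 Steps: transfect HepG2 with cis-regulated reporter units; dose with chemical for 24 h; isolate RNA, reverse-transcribe, PCR-amplify and FAM-label reporter sequences; digest with HpaI; resolve by capillary electrophoresis. Activity fitted in both directions relative to DMSO.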

[6] = molecular target: Nuclear respiratory factor 1 (Homo sapiens) (UniProt Q16656); experiment: ATG_NRF1_CIS: Attagene CIS-FACTORIAL HepG2 Assay for human Nuclear Respiratory Factor 1 (NRF1) Orphan Gene (AID 2282987); conditions: HepG2 NRF1 cis-element reporter, Attagene multiplex; actives raise or lower the signal
Nuclear respiratory factor 1 (Homo sapiens), sequence (Q16656 whole entry, looked up, the tested form may be a part): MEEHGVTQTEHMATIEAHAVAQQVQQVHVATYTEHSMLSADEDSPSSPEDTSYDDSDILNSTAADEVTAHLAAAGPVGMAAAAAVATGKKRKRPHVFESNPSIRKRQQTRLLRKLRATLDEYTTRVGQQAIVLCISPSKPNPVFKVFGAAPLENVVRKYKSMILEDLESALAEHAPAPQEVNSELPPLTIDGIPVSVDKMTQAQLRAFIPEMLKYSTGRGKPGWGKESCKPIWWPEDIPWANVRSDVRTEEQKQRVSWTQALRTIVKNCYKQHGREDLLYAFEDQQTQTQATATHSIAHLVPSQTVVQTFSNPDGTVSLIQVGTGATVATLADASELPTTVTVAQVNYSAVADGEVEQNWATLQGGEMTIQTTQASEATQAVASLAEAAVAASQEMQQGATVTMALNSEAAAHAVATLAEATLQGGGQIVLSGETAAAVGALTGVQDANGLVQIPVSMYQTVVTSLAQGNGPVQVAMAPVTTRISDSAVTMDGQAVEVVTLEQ
In short: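 Fluorescence intensity of labelled reporter cDNA fragments, resolved by capillary electrophoresis, served as readout for NRF1 cis-element activity. Transiently transfected HepG2 cells were dosed for 24 hours; activity in either direction was fitted against DMSO negative control.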

[7] = ATG_NFI_CIS: Attagene CIS-FACTORIAL HepG2 Assay for human Nuclear Factor I (NFI) (AID 2282989); conditions: HepG2 cis-regulatory reporter, NFI response element transcription; actives raise or lower the signal
In short: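 HepG2 cells transiently transfected with cis-element-driven multiplexed reporter transcription units, dosed for 24 h. Reporter mRNA quantified by RT-PCR, fluorescent labelling, HpaI digestion and capillary electrophoresis; bidirectional fit versus DMSO baseline.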

[8] = molecular target: Myc proto-oncogene protein (Homo sapiens) (UniProt P01106); experiment: ATG_Myc_CIS: Attagene CIS-FACTORIAL HepG2 Assay for human Myelocytomatosis (Myc) Proto-Oncogene Transcription Factor (AID 2282990); conditions: HepG2, Attagene cis-reporter transcription factor activity; actives raise or lower the signal
Myc proto-oncogene protein (Homo sapiens), sequence (P01106 whole entry, looked up): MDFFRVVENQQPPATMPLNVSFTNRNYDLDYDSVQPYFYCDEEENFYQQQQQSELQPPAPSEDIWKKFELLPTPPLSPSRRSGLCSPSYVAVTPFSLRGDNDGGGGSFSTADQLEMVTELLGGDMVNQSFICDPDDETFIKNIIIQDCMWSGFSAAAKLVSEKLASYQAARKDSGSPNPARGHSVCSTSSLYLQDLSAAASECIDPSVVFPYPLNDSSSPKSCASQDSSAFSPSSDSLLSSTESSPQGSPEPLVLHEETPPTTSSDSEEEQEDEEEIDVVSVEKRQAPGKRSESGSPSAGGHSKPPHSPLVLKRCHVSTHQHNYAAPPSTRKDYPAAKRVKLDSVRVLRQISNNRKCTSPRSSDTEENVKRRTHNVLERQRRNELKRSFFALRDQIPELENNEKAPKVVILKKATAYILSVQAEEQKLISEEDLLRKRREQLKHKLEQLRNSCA
In short: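 HepG2, transient MRTU transfection (cis promoters, endogenous TFs); 24 h dosing; TriZol RNA → oligo(dT) RT → PCR → 6-FAM primer extension → HpaI cut → CE. Bidirectional fit vs DMSO.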

[9] = ATG_NF_kB_CIS: Attagene CIS-FACTORIAL HepG2 Assay for human Nuclear Factor Kappa B (NF-kB) (AID 2282991); conditions: HepG2 Attagene cis-factorial NF-kB reporter mRNA; actives raise or lower the signal
In short: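 Endogenous transcription factor activity in HepG2 was captured via cis-regulated reporter constructs; after 24 h dosing, reporter mRNA was reverse-transcribed, amplified, fluorescently labelled and sized by capillary electrophoresis, with activity fitted bidirectionally relative to DMSO.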

[10] = ATG_NRF2_ARE_CIS: Attagene CIS-FACTORIAL HepG2 Assay for human Nuclear Factor Erythroid 2 Related Factor 2 (NFR2) response to Antioxidant Response Elements (ARE) (AID 2282992); conditions: HepG2 Attagene ARE/NRF2 reporter, transcription factor activity; actives raise or lower the signal;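 as to AC50: reporter mRNA level measured by RT-PCR and capillary electrophoresis fluorescence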
In short: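 Endogenous transcription factor activity in human liver HepG2 cells is tracked via a cis-element-driven reporter within a multiplexed set. mRNA induction is read by RT-PCR and capillary electrophoresis after 24 h, with DMSO as baseline.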

[11] = ATG_Oct_MLP_CIS: Attagene CIS-FACTORIAL HepG2 Assay for human Octamer-Binding Transcription Factor (Oct) (AID 2282993); conditions: HepG2 Attagene cis-factorial Oct reporter, mRNA; actives raise or lower the signal
In short: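 HepG2 cells transiently transfected with cis-promoter-driven multiplexed reporter transcription units, dosed for 24 h. Reporter mRNA quantified by RT-PCR, fluorescent labelling, HpaI digestion and capillary electrophoresis; bidirectional fits versus DMSO baseline.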

[12] = molecular target: Cellular tumor antigen p53 (Homo sapiens) (UniProt P04637); experiment: ATG_p53_CIS: Attagene CIS-FACTORIAL HepG2 Assay for human p53 Transcription Factor (AID 2282994); conditions: HepG2 p53 cis-element reporter, Attagene mRNA; actives raise or lower the signal
Cellular tumor antigen p53 (Homo sapiens), sequence (P04637 whole entry, looked up, the tested form may be a part): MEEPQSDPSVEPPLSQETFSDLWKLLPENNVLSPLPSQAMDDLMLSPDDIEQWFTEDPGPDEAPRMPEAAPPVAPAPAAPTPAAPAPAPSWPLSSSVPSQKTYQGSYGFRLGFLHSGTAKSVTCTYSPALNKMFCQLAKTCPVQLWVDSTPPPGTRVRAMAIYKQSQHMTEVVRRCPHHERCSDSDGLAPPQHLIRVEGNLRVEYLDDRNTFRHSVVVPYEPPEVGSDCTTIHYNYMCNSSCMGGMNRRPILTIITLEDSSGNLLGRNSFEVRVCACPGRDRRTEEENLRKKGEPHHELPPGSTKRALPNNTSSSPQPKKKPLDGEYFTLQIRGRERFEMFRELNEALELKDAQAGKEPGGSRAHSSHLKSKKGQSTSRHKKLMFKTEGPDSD
In short: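 Steps: transfect HepG2 with multiplexed cis reporter constructs; dose chemicals 24 h; extract RNA, reverse-transcribe, PCR-amplify reporter sequences; FAM-label, HpaI-digest, resolve fragments by CE. Activity fitted both directions relative to DMSO.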

[13] = BSK_3C_TissueFactor: BioMAP Diversity Plus: 3C Assay for Tissue Factor Biomarker Activity (AID 2282997); conditions: BioMAP 3C HUVEC, tissue factor biomarker readout; actives raise or lower the signal
In short: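 Readout: Tissue Factor ELISA. Cells: human primary umbilical vein endothelium. Time: 24 h after dosing. Analysis: bidirectional fit, DMSO baseline.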

[14] = BSK_3C_uPAR: BioMAP Diversity Plus: 3C Assay for Urokinase-type plasminogen activator receptor (uPAR) Biomarker Activity (AID 2282998); conditions: BioMAP 3C HUVEC, uPAR biomarker ELISA; actives raise or lower the signal
In short: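 Human umbilical vein endothelial primary cells were exposed to test chemical for 24 h. Cell-surface uPAR was then quantified by ELISA, and responses were fitted bidirectionally against DMSO as negative control and baseline.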

[15] = BSK_3C_VCAM1: BioMAP Diversity Plus: 3C Assay for Vascular cell adhesion molecule 1 (VCAM1) Biomarker Activity (AID 2282999); conditions: BioMAP 3C HUVEC, VCAM1 ELISA, cytokine-stimulated; actives raise or lower the signal
In short: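 Activity fitted in both directions relative to DMSO, with ELISA measurement of the surface marker on primary HUVEC (3C) at 24 h post-treatment; parallel SRB staining (0.1% SRB, TCA-fixed, 560 nm) flagged overt cytotoxicity.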

[16] = ATG_M_06_TRANS: Attagene TRANS-FACTORIAL HepG2 Assay for M06 Transcription Factor (Internal Marker) (AID 2282983; active = hit-call score of the fitted dose curve at least 0.9, where 1 is the maximum;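 also: reporter transcript level by RT-PCR then capillary electrophoresis fluorescence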); conditions: HepG2 Attagene TRANS M06 internal marker reporter
In short: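 In this multiplexed HepG2 system, compounds are incubated 24 h with cells carrying GAL4-UAS reporter units. Reporter RNA is amplified and resolved by capillary electrophoresis, and induction is scored against DMSO.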

[17] = molecular target: Nuclear receptor subfamily 4 group A member 2 (Homo sapiens) (UniProt P43354); experiment: ATG_NURR1_TRANS: Attagene TRANS-FACTORIAL HepG2 Assay for human Nuclear Receptor Related Protein 1 (NURR1) (AID 2282985; active = hit-call score of the fitted dose curve at least 0.9, where 1 is the maximum); conditions: HepG2 Attagene TRANS reporter, mRNA readout
Nuclear receptor subfamily 4 group A member 2 (Homo sapiens), sequence (P43354 whole entry, looked up, the tested form may be a part): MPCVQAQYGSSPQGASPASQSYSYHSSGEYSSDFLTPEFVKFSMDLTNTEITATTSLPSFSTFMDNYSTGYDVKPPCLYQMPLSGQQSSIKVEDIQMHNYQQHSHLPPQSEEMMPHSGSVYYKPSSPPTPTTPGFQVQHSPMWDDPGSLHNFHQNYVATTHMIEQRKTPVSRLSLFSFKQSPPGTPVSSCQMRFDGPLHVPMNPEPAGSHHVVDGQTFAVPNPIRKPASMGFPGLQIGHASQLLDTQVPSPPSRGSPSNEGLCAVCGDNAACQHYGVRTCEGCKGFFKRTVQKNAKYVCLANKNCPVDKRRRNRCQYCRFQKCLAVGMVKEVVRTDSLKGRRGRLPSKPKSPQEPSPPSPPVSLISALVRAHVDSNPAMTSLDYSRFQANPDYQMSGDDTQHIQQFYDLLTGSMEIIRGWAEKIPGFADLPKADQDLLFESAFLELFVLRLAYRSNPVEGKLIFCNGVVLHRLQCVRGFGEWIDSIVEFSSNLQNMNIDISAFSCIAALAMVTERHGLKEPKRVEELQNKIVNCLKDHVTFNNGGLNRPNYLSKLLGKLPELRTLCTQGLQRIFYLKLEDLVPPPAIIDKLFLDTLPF
In short: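 Measures transcriptional activation by an exogenous NR-Gal4 chimera in transfected HepG2 liver cells. After 24 h, reporter RNA is reverse-transcribed, amplified and resolved by capillary electrophoresis; DMSO defines baseline.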

[18] = molecular target: Oxysterols receptor LXR-beta (Homo sapiens) (UniProt P55055); experiment: ATG_LXRb_TRANS: Attagene TRANS-FACTORIAL HepG2 Assay for human Liver X Receptor beta (LXRb) (AID 2282981; active = hit-call score of the fitted dose curve at least 0.9, where 1 is the maximum); conditions: HepG2 Attagene TRANS GAL4-LXRb reporter, mRNA
In short: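 After 24 h of chemical treatment, transfected HepG2 cells yield total RNA; reporter cDNA is PCR-amplified, FAM-labelled, HpaI-cut and run on capillary electrophoresis. Signal reflects chimeric LXRb-Gal4 activity on GAL4-UAS reporters.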

[19] = molecular target: Bile acid receptor (Homo sapiens) (UniProt Q96RI1); experiment: ATG_FXR_TRANS: Attagene TRANS-FACTORIAL HepG2 Assay for Farnesoid X Receptor (FXR) (AID 2282979; active = hit-call score of the fitted dose curve at least 0.9, where 1 is the maximum;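 also: hits raise reporter mRNA above DMSO so AC50 marks FXR activation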); conditions: HepG2 Attagene TRANS FXR-GAL4 reporter transcription
Bile acid receptor (Homo sapiens), sequence (Q96RI1 whole entry, looked up, the tested form may be a part): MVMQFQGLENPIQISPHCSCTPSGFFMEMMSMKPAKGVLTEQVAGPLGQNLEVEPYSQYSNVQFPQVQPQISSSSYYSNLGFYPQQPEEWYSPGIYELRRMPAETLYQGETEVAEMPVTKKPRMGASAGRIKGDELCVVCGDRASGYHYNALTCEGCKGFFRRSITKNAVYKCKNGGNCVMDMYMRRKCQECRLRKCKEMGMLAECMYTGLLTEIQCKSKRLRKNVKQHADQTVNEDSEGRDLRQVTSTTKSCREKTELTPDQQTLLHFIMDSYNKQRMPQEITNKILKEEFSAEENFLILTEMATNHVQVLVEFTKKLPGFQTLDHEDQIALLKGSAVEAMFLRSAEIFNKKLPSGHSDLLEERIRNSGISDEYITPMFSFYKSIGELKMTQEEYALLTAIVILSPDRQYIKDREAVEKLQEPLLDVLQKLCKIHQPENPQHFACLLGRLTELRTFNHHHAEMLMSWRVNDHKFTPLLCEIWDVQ
In short: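 HepG2 cells transiently transfected with reporter constructs in which a chimeric FXR-GAL4 protein drives a GAL4-UAS reporter; 24 h compound exposure. Reporter mRNA measured by RT-PCR, FAM labelling, HpaI digestion and capillary electrophoresis; gain-of-signal versus DMSO.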

Measured: AC50

Cc1cnccn1
inactive: [1] | [2] | [3] | [4] | [5] | [6] | [7] | [8] | [9] | [10] | [11] | [12] | [13] | [14] | [15]

Cc1cc(C)c(O)c(C(C)(C)C)c1
active: [10] 52.2 µM | [13] 26.9 µM | [14] 29.2 µM | [15] 31.6 µM
inactive: [1] | [2] | [16] | [4] | [17] | [5] | [6] | [7] | [9] | [11] | [12]

O=c1[nH]cccc1O
inactive: [1] | [2] | [18] | [16] | [4] | [17] | [5] | [6] | [7] | [8] | [9] | [11] | [12]

Cc1cc(=O)[nH]c(C(C)C)n1
inactive: [1] | [2] | [18] | [3] | [16] | [4] | [17] | [5] | [6] | [7] | [8] | [9] | [10] | [11] | [12]

OCC(O)CC(F)(F)C(F)(F)C(F)(F)C(F)(F)F (stereo not given)
inactive: [1] | [19] | [16] | [5] | [6] | [7] | [8] | [9] | [10] | [11] | [12] | [13] | [14] | [15]

CCc1cc(Cc2cc(CC)c(N)c(CC)c2)cc(CC)c1N
active: [7] 53.4 µM | [10] 1.62 µM | [11] 41.9 µM | [12] 27.2 µM
inactive: [1] | [19] | [3] | [16] | [4] | [17] | [5] | [6] | [9]

Brc1nc2ccccc2s1
inactive: [1] | [3] | [16] | [4] | [17] | [5] | [6] | [7] | [8] | [11] | [12] | [13] | [14] | [15]
active: [10] 23.6 µM

CN(C(=O)C(F)(F)C(F)(F)C(F)(F)F)[Si](C)(C)C
inactive: [1] | [19] | [3] | [16] | [17] | [5] | [6] | [7] | [8] | [9] | [10] | [11] | [12] | [13] | [14] | [15]

CSc1ccc(Cl)cc1
inactive: [1] | [19] | [3] | [16] | [5] | [6] | [7] | [9] | [10] | [11] | [12]

OCCCc1cccnc1
inactive: [1] | [19] | [3] | [16] | [4] | [17] | [5] | [6] | [7] | [9] | [10] | [11] | [12]
